# Test results published in the supplement of paper PMC6555819.
# What was measured:
# Assay in all cases: PBM binding z-score (relative to random genomic background probes); higher = stronger binding; sequences stand for … in GC…GCGATTGACAGCGTAGAATGAAGG
# [1] = test system: PPARg:RXRa DBDmut IVT, anti-RXR (DBD mutation: RXRa K156A/R161A, NR concentration 270 nM, RXRa partner concentration 90 nM)
# Method in brief: (§1)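 Ligand-free nuclear receptor dimers were applied to custom Agilent 4×180K protein-binding microarrays whose double-stranded probes carried direct-repeat seeds, single-nucleotide variants, half-site ablations and random human genomic background sequences in 34-nt variable regions. Incubation lasted 1 h. Binding z-scores were computed against the random background probes from regression-normalized fluorescence.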
# [2] = test system: PPARg:RXRa IVT, anti-PPARg (NR concentration 270 nM, RXRa partner concentration 90 nM)
# Method in brief: as §1
# [3] = test system: PPARg DBDmut:RXRa IVT, anti-PPARg (DBD mutation: PPARg1 K132A/R137A, NR concentration 270 nM, RXRa partner concentration 90 nM)
# Method in brief: as §1
# [4] = test system: PPARg DBDmut IVT, anti-PPARg (DBD mutation: PPARg1 K132A/R137A, NR concentration 270 nM)
# Method in brief: as §1
# [5] = test system: PPARg homodimer (NR concentration 180 nM)
# Method in brief: as §1
# [6] = test system: PXR:RXRa (NR concentration 270 nM, RXRa partner concentration 90 nM)
# Method in brief: as §1
# [7] = test system: PXR homodimer (NR concentration 270 nM)
# Method in brief: as §1
# [8] = test system: RARa:RXR (NR concentration 270 nM, RXRa partner concentration 90 nM)
# Method in brief: as §1
# [9] = test system: RARa homodimer (NR concentration 270 nM)
# Method in brief: as §1
# [10] = test system: RARb:RXRa (NR concentration 270 nM, RXRa partner concentration 90 nM)
# Method in brief: as §1
# [11] = test system: RARb homodimer (NR concentration 270 nM)
# Method in brief: as §1
# [12] = test system: RARg:RXRa (NR concentration 270 nM, RXRa partner concentration 90 nM)
# Method in brief: as §1
# [13] = test system: RARg homodimer (NR concentration 270 nM)
# Method in brief: as §1
# [14] = test system: RXRa DBDmut IVT, anti-RXR (DBD mutation: RXRa K156A/R161A, NR concentration 90 nM)
# Method in brief: as §1
# [15] = test system: RXRa homodimer (NR concentration 180 nM)
# Method in brief: as §1
# [16] = test system: THRa:RXRa (NR concentration 90 nM, RXRa partner concentration 90 nM)
# Method in brief: as §1
# [17] = test system: THRa homodimer (NR concentration 90 nM)
# Method in brief: as §1
# [18] = test system: VDR homodimer (NR concentration 270 nM)
# Method in brief: as §1
Sequence,PBM binding z-score [1],PBM binding z-score [2],PBM binding z-score [3],PBM binding z-score [4],PBM binding z-score [5],PBM binding z-score [6],PBM binding z-score [7],PBM binding z-score [8],PBM binding z-score [9],PBM binding z-score [10],PBM binding z-score [11],PBM binding z-score [12],PBM binding z-score [13],PBM binding z-score [14],PBM binding z-score [15],PBM binding z-score [16],PBM binding z-score [17],PBM binding z-score [18]
CCTACTGGGCCATTCAGGGGTCATTGATCATATG,3.55,4.44,-0.679,-0.364,2.13,5.18,1.05,5.59,0.603,3.03,3.95,4.69,3,0.56,5.5,3.31,0.962,4.05
CGAACTAGGTCATTGAAAGGACAGTGAATAGTAA,8.01,8.24,2.22,2.02,3.92,2.1,0.391,4.04,1.01,4.1,3.34,6.37,4.98,2.17,2.84,3.16,0.878,0.863
TATACAGCGTCAAAGGCCAGAGTACGAATGTCGA,-0.701,0.258,-0.154,0.515,-0.844,-0.442,-0.0905,-0.513,-0.705,0.524,0.415,0.284,0.525,-1.06,0.258,-0.433,-1.11,-0.0431
CGAACCAGGTCAAGGACAGTGAATCTCCGCACGC,4.75,5.44,0.626,1.5,2.06,2.01,0.853,3,0.303,4.04,3.09,3.99,4.33,2.23,3.47,3.82,2.79,1.05
ATCGAAAGGTCGTGAGGTGAGGATACAGAAAGGC,0.406,2.89,1.55,0.615,2.28,3.3,0.684,4.61,1.12,4.13,3.16,4.81,3.99,1.31,5.33,3.74,2.51,0.974
GTACCAAGGTGAAGAGGTCGTTGATGAGTAGGCG,1.79,2.51,-0.57,-0.181,1.37,2.15,0.607,2.68,-0.129,2.35,2.46,3.26,1.79,0.608,2.65,2.47,1.09,2.21
ATCTCTAGGTAACCAAGTTCAGTGAATGCCGAAC,3.64,3.09,0.611,1.02,1,1.86,1.98,0.882,0.575,1.36,1.52,0.894,0.853,0.991,0.572,1.6,0.96,2.99
AGTCTAAGTTCACTAGGTAACGTAAGATTCAGCT,2.75,3.66,0.895,1.1,1.24,3.63,4.11,1.93,0.914,3.58,2.21,3.35,3.69,4.47,2.31,2.27,0.878,4.71
CCAACTGGGGCAAGGTTACCATAACGCACAGCCA,5.12,5.51,0.138,-0.27,0.543,0.378,0.0268,0.879,0.291,1.78,1.51,0.917,1.56,-0.0848,1.13,1.4,0.42,-0.0492
TCTATTACTTGAAGGGCAACCGACGAGTCCGTTT,2.52,0.782,1.07,1.12,0.761,1.01,0.901,1.02,1.4,1.59,1.51,0.815,0.75,1.72,0.98,0.289,0.362,1.46
CCTCGGACGACAACAGGAGGTCAGAGCTGCCAGA,-0.649,0.0157,-0.728,-1.24,1.84,1.67,0.467,2.11,0.372,1.96,2.97,1.95,1.99,-0.432,1.84,1.92,0.602,0.934
CCTTACGGGTCACTGACAGGCTATAGCATTTGGA,3.84,3.67,0.647,-0.225,2.27,2.94,-0.147,3.69,0.758,3.76,2.85,5.13,4.79,1.86,5.2,2.41,-0.00278,0.687
TCATATAGGTAAAAAGGTGAAAGTCCGTAAGTTA,4.17,4,0.729,0.649,1.85,1.4,0.696,2.87,1.81,2.03,2.04,2.48,1.06,1.71,2.42,1.55,0.644,0.718
TCGAGTGGGTTAGTCGGGGCATTCAGCCAACATA,1.67,1.4,0.134,-0.527,0.359,0.291,0.241,0.255,0.0202,0.514,0.697,-0.203,-0.276,0.51,-0.199,1.18,0.456,0.85
GCTGCTAAGTCAACTGATGGTCAGCTAAAGCTCG,-0.284,-0.667,-2.15,-1.17,-0.917,-0.575,-1.21,-0.177,-1.24,0.174,0.11,0.204,-0.211,0.184,-0.0847,-0.519,-1.1,-1.02
CAAACTAGGTCACAGAGGTCACAGTCCGTGCGTA,8.75,9.01,2.8,2.69,5.83,6.57,9.23,7.15,2.78,5.35,5.65,7.17,7.58,2.76,7.39,4.67,3.58,6.14

Sequence,PBM binding z-score [1],PBM binding z-score [2],PBM binding z-score [3],PBM binding z-score [4],PBM binding z-score [5],PBM binding z-score [6],PBM binding z-score [7],PBM binding z-score [8],PBM binding z-score [9],PBM binding z-score [10],PBM binding z-score [11],PBM binding z-score [12],PBM binding z-score [13],PBM binding z-score [14],PBM binding z-score [15],PBM binding z-score [16],PBM binding z-score [17],PBM binding z-score [18]
GCTTTCGGGTCAAAGGTTATAGCATGAATAGAAT,3.82,5.81,1.23,1.1,1.81,5.89,0.475,8.07,1.08,4.59,3.37,7.01,5.04,2.52,9.55,4.61,2.14,2.16
ACTAGCATGCCAAGGGTCACTCAAGATTAGTCCG,0.455,2.66,-0.409,0.469,2.73,3.31,-0.0678,4.02,0.721,3.38,3.83,3.77,3.69,0.719,3.91,2.75,0.299,1.64
CCGACTGCGGCAAAGGTTACCATACTCAGTACGA,0.233,0.732,0.0182,0.245,0.843,1.61,-0.16,2.57,0.118,1.82,2.07,1.43,1.07,0.531,2.46,1.33,0.0326,0.183
TAGCCTAGGTCATACGGGCCAGTATAGTGTCGGC,1.67,2.89,-0.195,-0.639,0.811,1.66,-0.13,2.4,0.0154,3.56,2.87,3.74,4.43,0.941,3.22,2.92,0.814,0.783
TCATGTAGGTAAATGCTAGGTGAAAGTCCGATCT,4.15,3.44,0.811,1.12,0.796,0.502,0.512,0.568,1.39,0.378,0.541,0.226,0.15,1.26,0.398,1.28,0.741,0.319
TCTATTAGTTGATTAGCGCAACCGAAACAGCGGA,2.41,0.138,0.332,0.505,1.14,0.438,0.358,0.258,1.03,0.252,-0.343,0.177,-0.0626,1.29,0.499,0.0464,0.16,0.523
TCATACAGGTAAATGCTAGGTGAAAGTCCGATCT,2.68,1.46,0.656,0.391,0.443,0.585,0.0342,0.804,0.732,0.542,0.654,0.462,0.278,1.48,0.593,1.47,0.878,0.146
TCTTGTAGATCAAGCAGGTGAAGAAAGCCTGAGT,1.7,0.945,0.265,-0.33,-0.0595,0.043,-0.139,0.061,-0.384,-0.159,-0.296,-0.262,-0.325,0.591,0.0351,-0.0555,-0.319,-0.154
AGAACGAGGGCAATGAGTTAATAGCACGGGTGGC,3.29,2.59,0.242,0.395,0.0728,1.43,2.98,0.239,-0.224,2.04,1.08,1.43,1.51,1.74,0.7,0.999,-0.107,1.99
ATCTCTAGGTAACCCAGTTCAGTGAATGCCGAAC,4.06,4.47,1.33,1.28,1.12,1.64,1.23,0.719,0.547,0.652,0.825,0.714,0.439,0.564,0.828,1.45,0.872,1.39
AGTCAAACTTCATCTAGGTAACGTAAGATATGCT,0.952,1.7,1.48,0.721,-0.505,-0.365,0.02,-0.125,0.222,0.212,-0.47,-0.19,0.544,0.281,0.109,0.484,0.329,-0.372
CCTTACGGGTCACGAGGTTAGAGCACGACGAGCG,4.55,5.59,2.76,1.38,2.96,4.32,-0.124,5.72,0.978,4.6,3.63,6.04,5.46,2.04,6.47,3.45,0.765,1.84
TCATATAGGTAAAAGGTGATAGTCGGTGTGGTAA,5.2,4.18,1.26,1.38,1.66,0.875,0.988,1.84,1.85,1.17,1.15,0.851,0.577,1.76,1.86,0.901,0.434,0.283
TCGAGTAGGTTACCAATGGGCCATTCAGCTTTCT,3.13,2.59,-1.01,-0.848,-0.318,0.108,-0.851,0.175,-0.737,0.862,0.543,0.598,0.337,0.37,0.688,0.184,-0.731,-0.805
GGAACGAGGGCAAAGTTGTTAGCATCTGTCGACG,3.85,3.57,0.128,-0.75,0.469,0.802,0.198,0.675,0.0341,2.31,1.15,1.47,1.48,2.61,1.11,1.12,-0.449,1.32
